Only some compounds are listed: those with a hit (about 3% of all), similar ones and a draw of the others.
p53null 32C kill: p53 null cell cytotoxicity, permissive temperature. H1299-neo p53 null cells, ATP luminescence, 24 h, 32C. Potency, µM (doses to about 46.1 µM), most hits filed as cytotoxic. actives 0.62% (n = 55,000). AID 903; also: nearly all actives have a fitted effect of over 55% in size
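Luminescent ATP readout gave cell viability of p53-null H1299-neo cells after a 24 h compound exposure at the permissive 32C. Titrations ran up to 46 uM, and AC50s were fitted with the standard Hill equation.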
OvCa metastasis: inhibitors of ovarian cancer cell adhesion and invasion in omental model; SKOV3ip1-GFP adhesion/invasion on 3D omental model, fluorescence; Potency, µM (top dose mostly 45.8 µM), actives largely listed as inhibitors; actives 0.1% (n = 46,000); also: nearly all actives have a fitted effect of over 65% in size
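A 3D layer of primary human omental fibroblasts, mesothelial cells, fibronectin and collagen I, grown 48 hr, received SKOV3ip1-GFP cells in serum-free medium plus compounds at 0.36-46 umol/L. After 2 hr RT and 16 hr 37 C, fixed adherent GFP cells were counted; normalized to DMSO and tomatine.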
p53null 39C kill: p53 null cell cytotoxicity, nonpermissive temperature; H1299 p53-null (neo) cells, 39C, ATPlite viability, 24 h; AID 904; actives 0.97% (n = 55,000); Potency, µM (top dose mostly 46.1 µM), usual class: cytotoxic; also: nearly all actives have a fitted effect of over 50% in size
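H1299 lung cancer cells, p53-null (H1299-neo) or expressing p53 A138V (H1299-p53A138V), were plated overnight at 37C, then exposed to compounds at up to 46 uM for 24 hr at 39C. Viability was read by ATP-based luminescence.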
pS6 MEF inh: inhibitors of mTORC1 signaling in Tsc2-/- p53-/- MEF cells; Potency, µM (titrated, usually from 38.3 µM), most hits filed as inhibitors; Tsc2-/- p53-/- MEF, phospho-rpS6 immunofluorescence/PI, 24 h; actives 0.78% (n = 44,000); also: nearly all actives have a fitted effect of over 50% in size
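Cell-based qHTS: Tsc2-/- p53-/- MEF, 24 h cpd, 37 °C; fix/perm, anti-phospho-S6 Alexa-488 + PI; Acumen 488 nm scan; pS6/PI ratio, % positive cells; rapamycin 7.5 nM = inhibition ref; PI count = viability.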
PMP22 txn prim: modulators of PMP22 gene transcription in S16 Schwann cells; Potency, µM (series often up to 57.5 µM), most hits filed as inhibitors; actives 2% (n = 43,000); AID 1508649; S16 Pmp22-F2sN Schwann cells, FLuc/NLuc coincidence luminescence, 24 h; active = clear falling dose curves in both reporters; inconclusive = both reporters move, but less clearly or upward; inactive = either reporter flat; the % is the NLuc reporter signal
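Schwann cells carrying the coincidence reporter were exposed to library compounds for 24 h at 37C, then lysed and read for FLuc and, after quenching, NLuc luminescence on a CCD imager.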
S16 F2sN tox: toxic to S16 Pmp22-F2sN Schwann cells; Potency, µM (highest dose often 57.5 µM), usual class: cytotoxic; AID 1508642; actives 0.48% (n = 43,000); S16 Pmp22-F2sN Schwann cells (luciferase reporters placed in the Pmp22 gene) viability, CellTiter-Glo, 24 h; also: nearly all actives have a fitted effect of over 65% in size
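CellTiter-Glo counter-screen, qHTS, 1536-well. Cells: S16(c9) Pmp22-F2sN, 500-1,000/well in DMEM + 10% FBS. Cpd 23 nL pin transfer, 24 h, 37C/5% CO2. Read: luminescence, CCD imager.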
Numbers stand for hits; n = inactive; u = inconclusive; x = no result shown; [ ] = dose if it differs, or a comment. Unless noted, calls follow the shape of the dose curve; as a rule, active = well fitted curve in the direction sought with a large enough effect; inconclusive = small, poorly fitted or top-dose-only effect, or another doubt; inactive = no such curve, though single readings can be large; an effect the other way counts as inactive or inconclusive.

SMILES | p53null 32C kill | OvCa metastasis | p53null 39C kill | pS6 MEF inh | PMP22 txn prim | S16 F2sN tox
Cc1ccc(-c2cc(C(=O)NCc3cnn(C)c3C)c3ccccc3n2)cc1C | u | n | 0.79µM | n | n | n
Cc1ccc(S(=O)(=O)NCCc2nnc3ccc(SCc4ccccc4C)nn23)cc1 | n | n | 15.8µM | n | n | n
COCCCNC(=O)c1ccc(Cn2c(=O)c3ccccc3n(CC(=O)Nc3ccc(C)cc3C)c2=O)cc1 | n | n | n | n | u | n
COC(=O)c1c(SCC(=O)Nc2cccc(C(F)(F)F)c2)[nH]c2ccccc2c1=O | u | n | 3.2µM | n | n | u
CCN(CC)S(=O)(=O)c1ccc(NC(=O)CCc2c(C)nc3cc(-c4ccc(Cl)cc4)nn3c2C)cc1 | n | n | n | 12µM | 7.8µM | u
COc1ccc(NC(=O)C(=O)NCC(c2cccnc2)N2CCc3ccccc3C2)cc1 (stereo not given) | 13µM | n | 20µM | n | n | n
CCOC(=O)c1ccccc1NC(=O)c1ccc2c(Cl)c3c(nc2c1)CCC3 | u | n | u | n | n | n
O=C(O)CCCCC(CCSCc1ccccc1)SCc1ccccc1 (stereo not given) | x | n | x | x | x | x
COc1ccc(OC)c(C2CC(=O)c3c([nH]c(C(=O)OCc4ccc(C)cc4)c3C)C2)c1 (stereo not given) | n | n | n | 6.6µM | n | u
CCn1cc(C(=O)NCCc2ccc(C)cc2)c(=O)c2cc(S(=O)(=O)N3CCCCC3)ccc21 | n | n | n | n | n | n
C[C@@H](Oc1ccc2[nH]nc(C=Cc3cnn(CCO)c3)c2c1)c1c(Cl)cncc1Cl | x | n | x | x | x | x
CCOCCCNC(=O)c1ccc(Cn2c(=O)c3cccn3c3cccnc32)cc1 | n | n | n | n | 11.3µM | n
Cc1ccc2nc(/C(C#N)=C/c3ccc(-c4cccc(Cl)c4)o3)[nH]c2c1 | n | n | u | n | u | n
CCOC(=O)c1cccc(NC(=O)c2cc3ccccn3n2)c1 | 12.6µM | n | 10µM | n | x | x
CCOC(=O)c1ccccc1NC(=O)N1CCc2c(sc(C)c2CC)C1c1ccccc1 (stereo not given) | n | n | n | n | u | n
Cc1c(C(=O)N(C)C)sc2c1c(=O)n(-c1ccc(F)cc1)c(=O)n2Cc1cc(=O)n2ccccc2n1 | n | n | n | n | n | n
CCOc1ccc(/C=C/C(=O)Nc2ccc3nc(N(CC)CC)cc(C)c3c2)cc1OC | n | u | n | 13.1µM | u | u
CC(=O)c1ccc(NC(=O)c2nc3ccccc3nc2N2CCCCC2)cc1 | n | n | n | n | n | u
OCc1ccccc1O[C@@H]1O[C@H](CO)[C@H](O)[C@H](O)[C@H]1O | x | n | x | x | x | x
CCN(c1ccccc1)S(=O)(=O)c1ccc(NC(=O)c2nc(S(C)(=O)=O)ncc2Cl)cc1 | u | u | u | 3.29µM | 1.68µM | 4.47µM
COc1ccccc1Cn1cc(C(=O)c2ccc(Cl)cc2)c(=O)c2ccccc21 | n | u | u | 3.29µM | u | u
COc1ccccc1C(=O)CC1(O)C(=O)N(CC(N)=O)c2ccccc21 (stereo not given) | n | n | u | n | n | n
O=C(Cn1c(-c2cccs2)cc2ccccc21)NCCCN1CCN(c2ccccc2F)CC1 | n | u | n | n | u | u
FC(F)(F)c1cccc(Nc2c3c(nc4ccc(Cl)cc24)CCC3)c1 | u | n | u | 5.85µM | u | u
C[C@]12CC[C@@H]3c4ccc(O)cc4CC[C@H]3[C@H]1CC[C@H]2O | x | n | x | x | x | x
SMILES | p53null 32C kill | OvCa metastasis | p53null 39C kill | pS6 MEF inh | PMP22 txn prim | S16 F2sN tox
O=C(NCCc1ccccc1)c1ccc(Nc2nc3ccccc3n3nnnc23)cc1 | u | n | u | n | u | 28µM
Cc1ccc(CNC(=O)CN2C(=O)CSc3ccc(S(=O)(=O)N4CCCC4)cc32)cc1 | n | n | 12.6µM | n | n | n
CCCc1cc(=O)n2[nH]c(-c3ccc(C)cc3)nc2n1 | u | n | n | n | u | n
CCn1c(C(=O)N(C2CC2)C2CC2)cc2c3c(ncn3C)c(Nc3cc(C)n(C)n3)nc21 | x | n | x | x | x | x
Nc1nccc(Oc2ccc(NC(=O)c3c[nH]cc(-c4ccc(F)cc4)c3=O)cc2F)c1Cl | x | n | x | x | x | x
CCN1CCN(c2ccc(Nc3cc(N(C)C(=O)Nc4c(Cl)c(OC)cc(OC)c4Cl)ncn3)cc2)CC1 | x | n | x | x | x | x
CCCN1C(=O)C(O)(CC(=O)c2ccc(C(C)C)cc2)c2ccccc21 (stereo not given) | n | n | n | 13.1µM | n | u
Cc1ccc(Cl)cc1N1CCN(CCNC(=O)Nc2ccc(Cl)cc2)CC1 | u | u | 20µM | n | u | u
COC(=O)c1ccc(Nc2nnc(-c3ccc(C)c(S(=O)(=O)N4CCN(C)CC4)c3)c3ccccc23)cc1 | n | n | n | 21µM | n | u
Cc1oc(-c2cccc(Cl)c2)nc1CN1CCC(C(=O)NCCCN2CCN(c3ccccc3F)CC2)CC1 | n | n | n | n | 7.9µM | u
C[C@@H](CN1CC(=O)NC(=O)C1)N1CC(=O)NC(=O)C1 | x | n | x | x | x | x
O=S(=O)(c1cccc(Cl)c1)n1c(/C=C/c2ccccc2Cl)nc2ccccc21 | 1.3µM | n | 2.8µM | n | u | 13µM
CCN1CCOC(=O)C1CC(=O)Nc1ccc(C(C)=O)cc1 (stereo not given) | x | n | x | u | u | n
O=c1[nH]nc(Sc2ncc([N+](=O)[O-])s2)n1-c1ccc2c(c1)OCCO2 | x | 15µM | x | x | x | x
c1ccc(-c2nc(-c3ccccn3)no2)cc1 | 5.6µM | x | 7.9µM | x | x | x
O=[N+]([O-])c1ccc(Nc2ccccc2-c2ccccc2)c2nonc12 | x | n | x | x | x | x
CC(C)Cn1c(=O)c2ccccc2n2c(-c3ccc(Br)cc3)nnc12 | n | n | n | n | n | n
NC(=O)c1ncn([C@@H]2O[C@H](CO)[C@@H](O)[C@@H]2O)c1O | x | n | x | x | x | x
CC1CCN(S(=O)(=O)c2ccc3nc(Nc4cccc(C(F)(F)F)c4)ccc3c2)CC1 | n | n | 11.2µM | u | u | u
COc1cc(Nc2ncc3c(n2)-c2ccc(Cl)cc2C(c2c(F)cccc2OC)=NC3)ccc1C(=O)O | x | n | x | x | x | x
COc1ccc(CNC(=O)c2nc(SC(C)C)ncc2Cl)cc1 | n | n | n | n | n | n
COc1ccc(Cn2c(C(=O)O)c(CNCc3ccccc3F)c3ccc(OC)cc32)cc1 | n | n | n | 11.7µM | u | u
O=C(CCS(=O)(=O)c1nc(-c2cccs2)cc(C(F)(F)F)n1)Nc1cc(Br)ccc1O | n | u | u | u | u | 10µM
C#C[C@]1(O)CC[C@@H]2[C@@H]3CCc4cc(O)ccc4[C@H]3CC[C@@]21C | x | n | x | x | x | x
COc1ccc(Cl)cc1NS(=O)(=O)c1cc(-c2cc(C)no2)ccc1C | n | n | n | n | n | n
CCCOCc1cc(CN2CCN(c3ccccc3OC)CC2)c(O)c2ncccc12 | 15.8µM | n | 3.16µM | 9.27µM | 5.77µM | 10µM
CNCc1ccc(-c2[nH]c3cc(F)cc4c3c2CCNC4=O)cc1 | x | n | x | x | x | x

High-throughput results deposited in PubChem BioAssay by National Center for Advancing Translational Sciences (NCATS).
